Measurements from PMC7862700, “An all-to-all approach to the identification of sequence-specific readers for epigenetic DNA modifications on cytosine”.

Columns and labels:
Test in all cases: DAPPL (digital affinity profiling via proximity ligation, sequencing); 10 mM Tris-HCl pH 7.5, 50 mM NaCl, 1 mM DTT, 4% glycerol, room temperature, 30 min; GST-TFs on glutathione beads, 16-mer random dsDNA library, 0.1% formaldehyde crosslink after washing; high values mean tight binding
FLI1 = molecular target: T1, FLI1 (Homo sapiens, UniProt Q01543 1-452); details: protein: recombinant; tags: N-terminal GST; dsDNA, one strand shown
T1 sequence: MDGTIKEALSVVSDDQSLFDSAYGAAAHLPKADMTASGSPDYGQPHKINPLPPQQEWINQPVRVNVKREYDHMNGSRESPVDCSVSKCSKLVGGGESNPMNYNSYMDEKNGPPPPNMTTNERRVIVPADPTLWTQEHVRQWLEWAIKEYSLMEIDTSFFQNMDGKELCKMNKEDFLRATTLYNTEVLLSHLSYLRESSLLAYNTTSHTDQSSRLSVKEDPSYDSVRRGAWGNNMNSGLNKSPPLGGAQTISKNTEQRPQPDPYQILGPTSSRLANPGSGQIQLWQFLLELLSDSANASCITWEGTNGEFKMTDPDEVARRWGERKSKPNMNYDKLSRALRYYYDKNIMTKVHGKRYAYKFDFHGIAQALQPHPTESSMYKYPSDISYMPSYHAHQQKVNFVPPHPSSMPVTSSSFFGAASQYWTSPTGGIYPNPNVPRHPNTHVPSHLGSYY
Summary of the method: (§1)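 Binding signal is given per hexamer as its read frequency for a factor divided by its frequency in the tag-only sample. GST-fused human transcription factors were expressed in yeast, captured on glutathione beads, barcoded with DNA and pooled with that sample, then incubated with 200 nmole of a 16-mer random double-stranded DNA library in Tris/NaCl/DTT/glycerol buffer for 30 min at room temperature. The pools were then washed, crosslinked, proximity-ligated, amplified by PCR and sequenced on an Illumina NextSeq500.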

ELK1 = molecular target: T2, ELK1 (Homo sapiens, UniProt P19419 1-428); details: protein: recombinant; tags: N-terminal GST; dsDNA, one strand shown
T2 sequence: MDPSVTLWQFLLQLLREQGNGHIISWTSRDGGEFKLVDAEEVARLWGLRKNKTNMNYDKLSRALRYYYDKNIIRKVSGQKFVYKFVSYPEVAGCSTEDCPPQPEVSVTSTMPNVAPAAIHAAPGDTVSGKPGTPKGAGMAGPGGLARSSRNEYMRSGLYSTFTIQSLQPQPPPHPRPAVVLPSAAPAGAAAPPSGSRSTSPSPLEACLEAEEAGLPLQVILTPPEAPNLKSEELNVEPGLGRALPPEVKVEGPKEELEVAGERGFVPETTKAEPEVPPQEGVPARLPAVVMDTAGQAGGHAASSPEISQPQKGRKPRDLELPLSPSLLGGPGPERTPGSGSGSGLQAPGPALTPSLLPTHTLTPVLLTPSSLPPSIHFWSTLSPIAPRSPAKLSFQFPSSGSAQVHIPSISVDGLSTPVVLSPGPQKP
Summary of the method: as §1

GABPA = molecular target: T3, GABPA (Homo sapiens, UniProt Q06546 1-454); details: protein: recombinant; tags: N-terminal GST; dsDNA, one strand shown
T3 sequence: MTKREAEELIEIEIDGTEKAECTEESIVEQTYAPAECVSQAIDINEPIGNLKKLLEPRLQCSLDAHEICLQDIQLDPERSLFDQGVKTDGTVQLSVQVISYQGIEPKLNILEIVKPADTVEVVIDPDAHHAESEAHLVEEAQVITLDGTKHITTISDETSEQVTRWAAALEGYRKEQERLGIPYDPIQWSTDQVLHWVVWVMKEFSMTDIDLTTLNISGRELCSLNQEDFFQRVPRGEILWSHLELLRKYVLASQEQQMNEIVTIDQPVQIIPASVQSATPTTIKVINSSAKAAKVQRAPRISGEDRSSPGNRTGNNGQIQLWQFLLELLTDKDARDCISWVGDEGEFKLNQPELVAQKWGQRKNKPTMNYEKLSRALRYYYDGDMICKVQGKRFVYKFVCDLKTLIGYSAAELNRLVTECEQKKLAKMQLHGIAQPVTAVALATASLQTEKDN
Summary of the method: as §1

ERG = molecular target: T4, ERG (Homo sapiens, UniProt P11308 1-479); details: protein: recombinant; tags: N-terminal GST; dsDNA, one strand shown
T4 sequence: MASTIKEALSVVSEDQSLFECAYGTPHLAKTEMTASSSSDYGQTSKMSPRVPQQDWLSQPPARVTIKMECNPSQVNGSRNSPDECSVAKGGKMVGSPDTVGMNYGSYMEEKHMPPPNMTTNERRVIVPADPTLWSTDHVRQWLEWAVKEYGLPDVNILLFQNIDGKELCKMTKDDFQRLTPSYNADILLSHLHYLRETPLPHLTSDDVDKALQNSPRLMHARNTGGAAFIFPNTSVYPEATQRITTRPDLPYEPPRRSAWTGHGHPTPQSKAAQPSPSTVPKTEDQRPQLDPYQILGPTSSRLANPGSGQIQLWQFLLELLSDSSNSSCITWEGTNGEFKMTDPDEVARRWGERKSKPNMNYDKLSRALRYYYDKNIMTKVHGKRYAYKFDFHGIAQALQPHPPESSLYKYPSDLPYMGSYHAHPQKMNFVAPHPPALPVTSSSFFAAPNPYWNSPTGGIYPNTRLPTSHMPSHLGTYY
Summary of the method: as §1

ELF1 = ELF1 (Homo sapiens, UniProt P32519 1-619); details: protein: recombinant; tags: N-terminal GST; dsDNA, one strand shown
Summary of the method: as §1

EHF = molecular target: T5, EHF (Homo sapiens, UniProt Q9NZC4 1-300); details: protein: recombinant; tags: N-terminal GST; dsDNA, one strand shown
T5 sequence: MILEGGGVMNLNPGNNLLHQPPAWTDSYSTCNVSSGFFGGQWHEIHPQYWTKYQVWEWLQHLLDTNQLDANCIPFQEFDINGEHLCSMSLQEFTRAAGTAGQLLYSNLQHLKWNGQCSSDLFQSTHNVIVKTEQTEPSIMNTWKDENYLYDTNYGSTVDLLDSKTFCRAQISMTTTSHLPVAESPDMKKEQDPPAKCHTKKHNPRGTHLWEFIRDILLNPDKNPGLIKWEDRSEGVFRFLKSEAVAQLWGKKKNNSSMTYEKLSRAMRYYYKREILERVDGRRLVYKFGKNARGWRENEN
Summary of the method: as §1

SPI1 = SPI1 (Homo sapiens, UniProt P17947 1-270); details: protein: recombinant; tags: N-terminal GST; dsDNA, one strand shown
Summary of the method: as §1

SPIB = SPIB (Homo sapiens, UniProt Q01892 1-262); details: protein: recombinant; tags: N-terminal GST; dsDNA, one strand shown
Summary of the method: as §1

ELK3 = molecular target: T6, ELK3 (Homo sapiens, UniProt P41970 1-407); details: protein: recombinant; tags: N-terminal GST; dsDNA, one strand shown
T6 sequence: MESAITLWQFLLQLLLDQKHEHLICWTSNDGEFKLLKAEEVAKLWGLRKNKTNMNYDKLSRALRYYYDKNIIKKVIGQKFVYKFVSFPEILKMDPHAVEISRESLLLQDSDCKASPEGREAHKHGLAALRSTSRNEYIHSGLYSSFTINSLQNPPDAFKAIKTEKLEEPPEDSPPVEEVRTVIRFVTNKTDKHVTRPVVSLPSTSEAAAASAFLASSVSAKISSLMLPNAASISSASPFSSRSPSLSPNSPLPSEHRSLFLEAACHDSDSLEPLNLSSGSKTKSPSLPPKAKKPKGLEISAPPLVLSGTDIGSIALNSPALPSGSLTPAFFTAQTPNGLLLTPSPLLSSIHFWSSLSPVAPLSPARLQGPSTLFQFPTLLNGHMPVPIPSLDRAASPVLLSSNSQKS
Summary of the method: as §1

FEV = molecular target: T7, FEV (Homo sapiens, UniProt Q99581 1-238); details: protein: recombinant; tags: N-terminal GST; dsDNA, one strand shown
T7 sequence: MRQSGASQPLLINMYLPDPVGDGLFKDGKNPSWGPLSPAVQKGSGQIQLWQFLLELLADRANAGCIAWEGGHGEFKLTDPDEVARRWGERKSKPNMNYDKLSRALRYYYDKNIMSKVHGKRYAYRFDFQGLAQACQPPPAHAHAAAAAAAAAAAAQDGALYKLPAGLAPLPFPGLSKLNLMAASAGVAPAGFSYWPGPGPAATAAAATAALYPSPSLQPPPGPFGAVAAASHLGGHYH
Summary of the method: as §1

ETV5 = ETV5 (Homo sapiens, UniProt P41161 1-510); details: protein: recombinant; tags: N-terminal GST; dsDNA, one strand shown
Summary of the method: as §1

HSF1 = HSF1 (Homo sapiens, UniProt Q00613 1-529); details: protein: recombinant; tags: N-terminal GST; chain copies: 3; dsDNA, one strand shown
Summary of the method: as §1

SPIC = molecular target: T8, SPIC (Homo sapiens, UniProt Q8N5J4 1-248); details: protein: recombinant; tags: N-terminal GST; dsDNA, one strand shown
T8 sequence: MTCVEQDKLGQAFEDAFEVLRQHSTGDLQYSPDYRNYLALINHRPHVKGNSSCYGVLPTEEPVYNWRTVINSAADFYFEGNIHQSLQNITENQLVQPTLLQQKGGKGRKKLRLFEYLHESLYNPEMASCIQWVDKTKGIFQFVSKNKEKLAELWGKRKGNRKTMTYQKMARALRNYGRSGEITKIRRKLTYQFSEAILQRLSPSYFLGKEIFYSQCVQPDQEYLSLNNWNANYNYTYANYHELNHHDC
Summary of the method: as §1

ELF4 = ELF4 (Homo sapiens, UniProt Q99607 1-663); details: protein: recombinant; tags: N-terminal GST; dsDNA, one strand shown
Summary of the method: as §1

ELK4 = molecular target: T9, ELK4 (Homo sapiens, UniProt P28324-2 1-405); details: protein: recombinant; tags: N-terminal GST; dsDNA, one strand shown
T9 sequence: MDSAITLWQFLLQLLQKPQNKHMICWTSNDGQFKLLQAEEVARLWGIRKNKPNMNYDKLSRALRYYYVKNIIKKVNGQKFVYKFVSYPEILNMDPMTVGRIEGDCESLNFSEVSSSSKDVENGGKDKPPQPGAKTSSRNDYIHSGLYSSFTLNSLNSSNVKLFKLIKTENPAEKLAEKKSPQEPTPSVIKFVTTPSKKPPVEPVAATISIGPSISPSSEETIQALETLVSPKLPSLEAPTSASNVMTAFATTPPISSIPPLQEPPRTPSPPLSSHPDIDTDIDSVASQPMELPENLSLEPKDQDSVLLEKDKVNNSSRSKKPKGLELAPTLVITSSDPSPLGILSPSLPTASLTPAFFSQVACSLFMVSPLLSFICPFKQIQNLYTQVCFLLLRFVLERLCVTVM
Summary of the method: as §1

ETV2 = molecular target: T10, ETV2 (Homo sapiens, UniProt O00321 1-342); details: protein: recombinant; tags: N-terminal GST; dsDNA, one strand shown
T10 sequence: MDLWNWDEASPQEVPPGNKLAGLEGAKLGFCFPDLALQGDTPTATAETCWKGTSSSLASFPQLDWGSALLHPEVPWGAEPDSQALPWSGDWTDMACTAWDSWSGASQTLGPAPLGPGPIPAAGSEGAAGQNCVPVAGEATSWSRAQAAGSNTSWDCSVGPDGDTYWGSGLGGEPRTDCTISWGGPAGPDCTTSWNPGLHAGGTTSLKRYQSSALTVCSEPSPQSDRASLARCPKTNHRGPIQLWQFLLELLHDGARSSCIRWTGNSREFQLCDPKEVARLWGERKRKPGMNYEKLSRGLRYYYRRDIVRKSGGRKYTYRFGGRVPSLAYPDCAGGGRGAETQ
Summary of the method: as §1

ELF3 = molecular target: T11, ELF3 (Homo sapiens, UniProt P78545 1-371); details: protein: recombinant; tags: N-terminal GST; dsDNA, one strand shown
T11 sequence: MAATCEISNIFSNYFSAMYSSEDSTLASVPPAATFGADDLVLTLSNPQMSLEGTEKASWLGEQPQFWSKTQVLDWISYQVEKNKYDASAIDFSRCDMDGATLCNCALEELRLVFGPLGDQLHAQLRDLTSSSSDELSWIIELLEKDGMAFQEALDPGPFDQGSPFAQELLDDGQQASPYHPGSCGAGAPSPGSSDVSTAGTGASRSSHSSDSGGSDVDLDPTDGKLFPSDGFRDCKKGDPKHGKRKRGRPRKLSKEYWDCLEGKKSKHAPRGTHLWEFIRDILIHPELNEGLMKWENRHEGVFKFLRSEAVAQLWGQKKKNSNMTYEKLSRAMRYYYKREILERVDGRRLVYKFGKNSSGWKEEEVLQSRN
Summary of the method: as §1

CRX = CRX (Homo sapiens, UniProt O43186 1-299); details: protein: recombinant; tags: N-terminal GST; dsDNA, one strand shown
Summary of the method: as §1

ETV1 = ETV1 (Homo sapiens, UniProt P50549 1-477); details: protein: recombinant; tags: N-terminal GST; dsDNA, one strand shown
Summary of the method: as §1

ETV5, sequence (P41161 whole entry): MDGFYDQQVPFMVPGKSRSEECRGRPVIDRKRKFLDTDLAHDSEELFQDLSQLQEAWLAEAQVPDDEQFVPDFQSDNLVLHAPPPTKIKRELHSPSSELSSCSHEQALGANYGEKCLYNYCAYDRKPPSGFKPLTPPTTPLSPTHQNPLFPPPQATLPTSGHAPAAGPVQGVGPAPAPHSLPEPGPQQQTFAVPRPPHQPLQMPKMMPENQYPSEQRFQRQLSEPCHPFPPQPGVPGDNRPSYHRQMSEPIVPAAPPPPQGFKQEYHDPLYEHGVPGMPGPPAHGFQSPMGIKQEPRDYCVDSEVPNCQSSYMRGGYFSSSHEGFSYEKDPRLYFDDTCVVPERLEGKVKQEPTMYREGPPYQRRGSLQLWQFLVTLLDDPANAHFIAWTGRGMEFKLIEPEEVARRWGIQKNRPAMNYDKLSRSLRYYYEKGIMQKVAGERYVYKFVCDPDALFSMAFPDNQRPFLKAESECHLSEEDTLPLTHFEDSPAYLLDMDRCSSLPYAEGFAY
HSF1, sequence (Q00613 whole entry): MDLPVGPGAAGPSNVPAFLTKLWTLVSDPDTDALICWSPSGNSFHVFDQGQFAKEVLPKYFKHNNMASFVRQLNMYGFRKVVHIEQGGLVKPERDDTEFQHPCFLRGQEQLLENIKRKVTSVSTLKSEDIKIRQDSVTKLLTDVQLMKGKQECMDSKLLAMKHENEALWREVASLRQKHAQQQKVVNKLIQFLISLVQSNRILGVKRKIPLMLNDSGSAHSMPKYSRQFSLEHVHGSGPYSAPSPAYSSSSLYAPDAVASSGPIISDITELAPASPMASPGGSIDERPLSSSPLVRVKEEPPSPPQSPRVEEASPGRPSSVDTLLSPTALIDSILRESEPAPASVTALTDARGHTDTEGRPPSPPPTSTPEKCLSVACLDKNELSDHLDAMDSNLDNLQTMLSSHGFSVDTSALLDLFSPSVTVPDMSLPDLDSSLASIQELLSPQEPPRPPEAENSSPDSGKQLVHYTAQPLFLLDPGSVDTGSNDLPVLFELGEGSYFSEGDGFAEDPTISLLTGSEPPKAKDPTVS
CRX, sequence (O43186 whole entry): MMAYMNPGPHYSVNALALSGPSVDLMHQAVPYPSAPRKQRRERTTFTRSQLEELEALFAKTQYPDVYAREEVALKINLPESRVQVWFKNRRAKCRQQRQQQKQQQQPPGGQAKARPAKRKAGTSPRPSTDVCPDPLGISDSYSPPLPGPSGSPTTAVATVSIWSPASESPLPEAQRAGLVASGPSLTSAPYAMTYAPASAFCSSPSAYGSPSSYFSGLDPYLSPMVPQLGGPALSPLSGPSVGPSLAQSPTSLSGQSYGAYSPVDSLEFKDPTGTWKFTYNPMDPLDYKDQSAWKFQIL
ETV1, sequence (P50549 whole entry): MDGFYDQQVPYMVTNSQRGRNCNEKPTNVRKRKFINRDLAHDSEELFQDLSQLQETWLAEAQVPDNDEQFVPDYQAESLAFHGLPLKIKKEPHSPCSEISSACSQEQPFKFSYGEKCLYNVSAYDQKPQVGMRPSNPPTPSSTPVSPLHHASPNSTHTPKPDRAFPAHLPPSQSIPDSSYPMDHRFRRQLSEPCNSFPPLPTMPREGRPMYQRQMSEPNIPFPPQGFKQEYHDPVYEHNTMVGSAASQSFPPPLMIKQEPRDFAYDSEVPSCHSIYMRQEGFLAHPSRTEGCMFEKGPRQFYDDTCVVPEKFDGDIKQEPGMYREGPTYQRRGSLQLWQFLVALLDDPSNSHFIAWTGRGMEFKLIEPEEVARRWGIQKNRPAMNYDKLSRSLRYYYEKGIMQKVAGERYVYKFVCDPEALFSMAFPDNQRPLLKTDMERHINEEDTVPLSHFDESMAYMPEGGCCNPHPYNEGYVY
SPIB, sequence (Q01892 whole entry): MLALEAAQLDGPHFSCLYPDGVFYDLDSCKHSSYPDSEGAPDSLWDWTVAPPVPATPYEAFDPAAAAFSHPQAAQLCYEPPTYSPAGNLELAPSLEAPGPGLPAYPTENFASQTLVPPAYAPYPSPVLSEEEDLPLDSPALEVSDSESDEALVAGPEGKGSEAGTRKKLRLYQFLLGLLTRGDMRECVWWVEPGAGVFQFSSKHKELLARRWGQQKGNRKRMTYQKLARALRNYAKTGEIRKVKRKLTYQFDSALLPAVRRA
ELF1, sequence (P32519 whole entry): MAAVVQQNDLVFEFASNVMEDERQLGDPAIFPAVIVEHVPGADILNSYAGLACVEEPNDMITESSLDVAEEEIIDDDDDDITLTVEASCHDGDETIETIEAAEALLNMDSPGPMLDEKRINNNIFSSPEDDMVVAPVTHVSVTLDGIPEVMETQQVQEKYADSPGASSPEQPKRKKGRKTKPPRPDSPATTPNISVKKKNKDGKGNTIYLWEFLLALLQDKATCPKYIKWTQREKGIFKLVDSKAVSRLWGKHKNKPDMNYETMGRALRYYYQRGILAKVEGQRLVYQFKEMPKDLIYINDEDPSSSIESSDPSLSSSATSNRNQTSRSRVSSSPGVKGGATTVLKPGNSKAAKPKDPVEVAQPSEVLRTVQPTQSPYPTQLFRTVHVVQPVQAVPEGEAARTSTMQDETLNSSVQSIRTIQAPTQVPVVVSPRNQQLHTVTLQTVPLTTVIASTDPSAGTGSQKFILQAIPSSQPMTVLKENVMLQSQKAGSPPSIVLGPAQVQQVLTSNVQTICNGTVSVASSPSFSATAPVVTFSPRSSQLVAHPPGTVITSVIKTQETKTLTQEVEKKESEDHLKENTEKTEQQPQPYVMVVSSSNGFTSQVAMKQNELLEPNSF
ELF4, sequence (Q99607 whole entry): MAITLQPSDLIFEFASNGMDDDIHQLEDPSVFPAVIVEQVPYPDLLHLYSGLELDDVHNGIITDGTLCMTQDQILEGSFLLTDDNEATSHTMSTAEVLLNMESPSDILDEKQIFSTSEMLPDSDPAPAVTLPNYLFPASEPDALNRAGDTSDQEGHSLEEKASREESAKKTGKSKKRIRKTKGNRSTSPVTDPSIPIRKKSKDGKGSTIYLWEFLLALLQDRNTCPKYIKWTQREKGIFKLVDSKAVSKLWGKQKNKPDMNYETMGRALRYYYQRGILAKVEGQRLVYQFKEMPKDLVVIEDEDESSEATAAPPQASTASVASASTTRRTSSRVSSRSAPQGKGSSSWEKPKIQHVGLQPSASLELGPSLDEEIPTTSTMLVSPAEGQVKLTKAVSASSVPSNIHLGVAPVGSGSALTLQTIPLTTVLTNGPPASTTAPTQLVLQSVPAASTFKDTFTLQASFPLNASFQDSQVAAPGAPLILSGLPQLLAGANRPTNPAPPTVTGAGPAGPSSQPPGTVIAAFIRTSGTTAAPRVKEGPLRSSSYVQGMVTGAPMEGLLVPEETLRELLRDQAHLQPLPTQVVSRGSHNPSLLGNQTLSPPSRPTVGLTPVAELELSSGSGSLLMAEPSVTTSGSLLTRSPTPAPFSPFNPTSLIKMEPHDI

CTCAAT
binding signal (FLI1): 1.28 fold enrichment (6-mer frequency, TF over GST control)
binding signal (ELK1): 1.2 fold enrichment (6-mer frequency, TF over GST control)
binding signal (GABPA): 1.28 fold enrichment (6-mer frequency, TF over GST control)
binding signal (ERG): 1.27 fold enrichment (6-mer frequency, TF over GST control)
binding signal (ELF1): 1.23 fold enrichment (6-mer frequency, TF over GST control)
binding signal (EHF): 1.25 fold enrichment (6-mer frequency, TF over GST control)
binding signal (SPI1): 1.33 fold enrichment (6-mer frequency, TF over GST control)
binding signal (SPIB): 1.36 fold enrichment (6-mer frequency, TF over GST control)
binding signal (ELK3): 1.34 fold enrichment (6-mer frequency, TF over GST control)
binding signal (FEV): 1.23 fold enrichment (6-mer frequency, TF over GST control)
binding signal (ETV5): 1.31 fold enrichment (6-mer frequency, TF over GST control)
binding signal (HSF1): 1.17 fold enrichment (6-mer frequency, TF over GST control)
binding signal (SPIC): 1.17 fold enrichment (6-mer frequency, TF over GST control)
binding signal (ELF4): 1.26 fold enrichment (6-mer frequency, TF over GST control)
binding signal (ELK4): 1.3 fold enrichment (6-mer frequency, TF over GST control)
binding signal (ETV2): 1.4 fold enrichment (6-mer frequency, TF over GST control)
binding signal (ELF3): 1.22 fold enrichment (6-mer frequency, TF over GST control)
binding signal (CRX): 1.25 fold enrichment (6-mer frequency, TF over GST control)
binding signal (ETV1): 1.27 fold enrichment (6-mer frequency, TF over GST control)
